For 18 compounds, activity, negative = inhibition and Potency results are on record in PubChem BioAssay (NCATS).

Results filed as inconclusive are left out. Unmarked numbers belong to inactive results. Calls of active or inactive are those of the source. Calls come from the whole dose curve; as a rule, active = well fitted inhibition curve with a large enough effect; inconclusive = small, poorly fitted or top-dose-only effect; inactive = flat fitted curve, though single readings scatter.

Assay [1] is described as follows: qHTS profiling for inhibitors of Plasmodium falciparum proliferation (AID 504749).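 For activity, negative = inhibition: 0% = DMSO vehicle and full inhibition = artemisinin control.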 Note: nearly all actives have a fitted effect of over 60% in size. The conditions noted are these: P. falciparum in erythrocytes, SYBR Green DNA, 72 h. The method, boiled down: (§1)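 P. falciparum-infected erythrocytes (0.3% parasitemia, 2.5% hematocrit) incubated with compound 72 h at 37 C, 5% CO2. Parasite DNA detected by SYBR Green after lysis, overnight at room temperature; normalised to 0.29 uM artemisinin and DMSO.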
Background: qHTS replaces the single test concentration by a dilution series.

Another assay deals with 3D7. Described as above. The conditions noted are these: P. falciparum in erythrocytes, SYBR Green DNA, 72 h; series mostly up to 28.7 µM. The method, boiled down: as §1
A further assay concerns 7G8. Described as above. The conditions noted are these: P. falciparum in erythrocytes, SYBR Green DNA, 72 h; series mostly up to 28.7 µM. In outline:
as §1

The subject of the next assay is AA1029. Described as above. The conditions noted are these: P. falciparum in erythrocytes, SYBR Green DNA, 72 h; series mostly up to 28.7 µM. The method, boiled down:
as §1

The next assay concerns AS120. The description is as above. The conditions noted are these: P. falciparum in erythrocytes, SYBR Green DNA, 72 h; series mostly up to 28.7 µM. The method, boiled down:
as §1

A further assay deals with ATS189. Described as above. The conditions noted are these: P. falciparum in erythrocytes, SYBR Green DNA, 72 h; series mostly up to 28.7 µM. The method, boiled down: as §1
For another assay, the system named is ATS95. Described as above. The conditions noted are these: P. falciparum in erythrocytes, SYBR Green DNA, 72 h; series mostly up to 28.7 µM. In outline:
as §1

The next assay has as its system C2A. Described as above. The conditions noted are these: P. falciparum in erythrocytes, SYBR Green DNA, 72 h; series mostly up to 28.7 µM. In outline: as §1
For another assay, the system named is CP185. The assay is described as above. The conditions noted are these: P. falciparum in erythrocytes, SYBR Green DNA, 72 h; series mostly up to 28.7 µM. The method, boiled down: as §1
For the next assay, the system named is CP191. The assay is described as above. The conditions noted are these: P. falciparum in erythrocytes, SYBR Green DNA, 72 h; series mostly up to 28.7 µM. The method, boiled down:
as §1

A further assay relates to CP192. Described as above. The conditions noted are these: P. falciparum in erythrocytes, SYBR Green DNA, 72 h; series mostly up to 28.7 µM. In outline: as §1
The mark [2] stands for this setting: at 28.7 µM (top of the series), parasite line A.
Setting [3] is: at 28.7 µM (top of the series), parasite line B.
Potency is the fitted concentration of half-maximal effect.

Consider `CC(C)(CO)[C@@H](O)C(=O)NCCC(=O)NCCSSCCNC(=O)CCNC(=O)[C@H](O)C(C)(C)CO`, for which the activity, negative = inhibition in [1] (setting [2]) was -1%; in [1] (setting [3]) it was -2.45%. Also, the Potency entry with 3D7, with 7G8, in the assay on AA1029, with AS120, in the assay with ATS189 and in the assay on ATS95 was “inactive” in each case. The Potency result in the assay on C2A, in the assay with CP185, in the assay on CP191 and in the assay on CP192 was “inactive” throughout.
As for `C[Si](C)(C)O[Si](C)(C)C`, the activity, negative = inhibition in assay [1] (setting [2]) is 4.89%; in assay [1] (setting [3]), 10.8%. Further, the Potency entry in the assay with 3D7, in the assay with 7G8, in the assay with AA1029, in the assay on AS120, with ATS189 and in the assay on ATS95 was “inactive” in each case. Besides, the Potency entry in the assay with C2A, in the assay on CP185, in the assay with CP191 and in the assay with CP192 was “inactive” each time.
For the compound `COC(=O)CC[C@H](N)C(=O)O`, the activity, negative = inhibition in assay [1] (setting [2]) was 18.1%; in assay [1] (setting [3]), 11.5%. Also, the Potency result in the assay with 3D7, in the assay on 7G8, in the assay with AA1029, in the assay on AS120, in the assay on ATS189 and with ATS95 was “inactive” in each case. Further, the Potency entry with C2A, in the assay with CP185, in the assay on CP191 and with CP192 was “inactive” in each case.
As for `O=C(O)COc1ccccc1/C=N/NC(=O)c1ccncc1`, the figures for the activity, negative = inhibition in assay [1] (setting [2]) and in assay [1] (setting [3]) were 7.51% and 0.92%, respectively. Further, the Potency entry in the assay on 3D7, in the assay with 7G8, in the assay on AA1029, in the assay with AS120, with ATS189 and in the assay on ATS95 was “inactive” throughout. For the same compound, the Potency entry with C2A, in the assay on CP185, in the assay on CP191 and with CP192 was “inactive” in each case.
Consider `O=C(NNCNNC(=O)c1ccncc1)c1ccncc1`, for which the activity, negative = inhibition is 1.43% in assay [1] (setting [2]) and 9.6% in [1] (setting [3]). In addition, the Potency result in the assay on 3D7, with 7G8, with AA1029, in the assay on AS120, in the assay on ATS189 and in the assay with ATS95 was “inactive” each time. Further, the Potency entry in the assay with C2A, in the assay with CP185, in the assay on CP191 and in the assay on CP192 was “inactive” each time.
With `CN=C1C=CC(=C(c2ccc(N(C)C)cc2)c2ccc(N(C)C)cc2)C=C1`, the Potency in [1] (parasite line A) is 562 nM (active); in [1] (parasite line B), 398 nM (active); with 3D7, 708 nM (active); in the assay with 7G8 it was 282 nM (active); in the assay on AA1029, 708 nM (active); in the assay with AS120, 1000 nM (active). Moreover, the Potency was 447 nM (active) in the assay with ATS189; 1120 nM (active) in the assay with ATS95; 447 nM (active) in the assay on C2A; 447 nM (active) with CP185; 282 nM (active) in the assay on CP191; 849 nM (active) in the assay with CP192.
For `O=C(O)/C=C/C(=O)Nc1ccc(S(=O)(=O)Nc2nccs2)cc1`, the values for the activity, negative = inhibition in assay [1] (setting [2]) and in assay [1] (setting [3]) were 17.5% and -1.66%, respectively. In addition, the Potency entry in the assay with 3D7, in the assay with 7G8, in the assay on AA1029, in the assay with AS120, in the assay with ATS189 and with ATS95 was “inactive” each time. For the same compound, the Potency result with C2A, with CP185, with CP191 and with CP192 was “inactive” each time.
As for `Cc1cccc(C)c1NC(=O)C1CCCCN1C` (stereo unspecified), the activity, negative = inhibition in assay [1] (setting [2]) was -4.61%; in [1] (setting [3]), -9.47%. Moreover, the Potency result in the assay with 3D7, with 7G8, in the assay on AA1029, with AS120, in the assay on ATS189 and with ATS95 was “inactive” in each case. Besides, the Potency entry with C2A, with CP185, in the assay on CP191 and in the assay on CP192 was “inactive” each time.
With `CC1=C(/C=C/C(C)=C/C=C/C(C)=C/C(=O)Oc2c(C)c(C)c3c(c2C)CC[C@@](C)(CCC[C@H](C)CCC[C@H](C)CCCC(C)C)O3)C(C)(C)CCC1`, the activity, negative = inhibition in assay [1] (setting [2]) is 5.64%; in assay [1] (setting [3]), 7.26%. Further, the Potency result with 3D7, in the assay on 7G8, in the assay with AA1029, in the assay on AS120, in the assay on ATS189 and with ATS95 was “inactive” each time. In addition, the Potency entry in the assay on C2A, in the assay on CP185, with CP191 and in the assay on CP192 was “inactive” in each case.
With `CCN(CC)CCOc1ccccc1OC`, the values for the activity, negative = inhibition in assay [1] (setting [2]) and in [1] (setting [3]) were -4.79% and -3.67%, respectively. The Potency result in the assay on 3D7, in the assay with 7G8, in the assay on AA1029, in the assay with AS120, in the assay with ATS189 and in the assay on ATS95 was “inactive” throughout. In addition, the Potency entry in the assay on C2A, in the assay on CP185, with CP191 and in the assay with CP192 was “inactive” throughout.
As for `O=C1NCCN1c1ncc([N+](=O)[O-])s1`, the activity, negative = inhibition is -20% in assay [1] (at 12.8 µM (top of the series), parasite line A) and -14.4% in assay [1] (at 12.8 µM (top of the series), parasite line B). Also, the Potency result with 3D7, with 7G8, with AA1029, in the assay with AS120, in the assay with ATS189 and in the assay with ATS95 was “inactive” throughout. Moreover, the Potency result in the assay with C2A, in the assay on CP185, in the assay on CP191 and in the assay on CP192 was “inactive” throughout.
For the compound `CC(C)c1ncc([N+](=O)[O-])n1C`, the activity, negative = inhibition is 8.33% in assay [1] (setting [2]) and 4.53% in [1] (setting [3]). The Potency entry in the assay on 3D7, with 7G8, in the assay on AA1029, in the assay on AS120, with ATS189 and in the assay with ATS95 was “inactive” in each case. Further, the Potency entry in the assay with C2A, in the assay with CP185, in the assay on CP191 and with CP192 was “inactive” each time.
As to `CCC(C(=O)NC(N)=O)c1ccccc1` (stereo unspecified), the activity, negative = inhibition was -3.47% in [1] (setting [2]) and 11.3% in assay [1] (setting [3]). For the same compound, the Potency entry in the assay on 3D7, in the assay on 7G8, in the assay with AA1029, with AS120, in the assay with ATS189 and in the assay on ATS95 was “inactive” each time. The Potency result with C2A, with CP185, with CP191 and in the assay on CP192 was “inactive” in each case.
As for `CC/C(=C(/CC)c1ccc(OP(=O)(O)O)cc1)c1ccc(OP(=O)(O)O)cc1`, the figures for the activity, negative = inhibition in assay [1] (setting [2]) and in [1] (setting [3]) were 13.6% and -2.71%, respectively. For the same compound, the Potency result in the assay with 3D7, in the assay with 7G8, with AA1029, in the assay with AS120, in the assay with ATS189 and in the assay on ATS95 was “inactive” throughout. Also, the Potency entry in the assay with C2A, in the assay on CP185, with CP191 and in the assay with CP192 was “inactive” each time.
In the case of `CO`, the activity, negative = inhibition was 8.74% in [1] (setting [2]) and -8% in assay [1] (setting [3]). The Potency entry with 3D7, in the assay on 7G8, with AA1029, in the assay on AS120, in the assay with ATS189 and with ATS95 was “inactive” each time. Besides, the Potency entry in the assay with C2A, in the assay with CP185, in the assay on CP191 and with CP192 was “inactive” in each case.
For `C[C@H](CCCC(C)(C)O)[C@H]1CC[C@H]2[C@@H]3CC=C4C[C@@H](O)CC[C@]4(C)[C@H]3CC[C@]12C`, the activity, negative = inhibition in assay [1] (setting [2]) was 13.3%; in assay [1] (setting [3]), 17.1%. Further, the Potency entry in the assay on 3D7, in the assay with AA1029, with AS120, in the assay with ATS189, in the assay with ATS95 and in the assay with C2A was “inactive” each time. Besides, the Potency result in the assay on CP185, in the assay with CP191 and with CP192 was “inactive” each time. The Potency in the assay on 7G8 was 11200 nM (active).
Consider `Cc1cc(C(=O)NCCc2ccc(S(=O)(=O)NC(=O)NN3CCCCCC3)cc2)no1`, for which the results for the activity, negative = inhibition in assay [1] (setting [2]) and in assay [1] (setting [3]) were 7.09% and 6.94%, respectively. Further, the Potency result in the assay with 3D7, in the assay with 7G8, with AA1029, in the assay with AS120, with ATS189 and with ATS95 was “inactive” in each case. The Potency entry in the assay with C2A, with CP185, in the assay with CP191 and in the assay on CP192 was “inactive” in each case.
Take `O=C(O)CCCC/C=C(\c1ccccc1)c1cccnc1`: the activity, negative = inhibition in [1] (setting [2]) is 3.33%; in assay [1] (setting [3]), 8.41%. The Potency entry in the assay with 3D7, in the assay on 7G8, in the assay with AA1029, with AS120, in the assay with ATS189 and in the assay with ATS95 was “inactive” in each case. For the same compound, the Potency entry in the assay on C2A, with CP185, in the assay on CP191 and with CP192 was “inactive” each time.
